About 79,000 compounds went through this panel and 15% of them were active in at least one assay; those are over-represented in the sample as a whole. Values without a mark were called inactive. The source made the active and inactive calls. No stated cut-off is given here; in the data, active means growth inhibition above about 70%; inactive means the rest.
Experiments:
[1] = NCI Yeast Anticancer Drug Screen. Data for the rad50 strain (AID 155);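 further: 0% = growth of vehicle-only cultures of the same strain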; details: S. cerevisiae rad50 strain growth inhibition, stronger effect = higher value
Summary of the method: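 Yeast carrying a defined DNA repair defect were exposed to test compounds, and growth was compared with vehicle-treated controls to give percent inhibition.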

[2] = NCI Yeast Anticancer Drug Screen. Data for the mec2-1 strain (AID 157); details: S. cerevisiae mec2-1 strain, stronger effect = higher value
Summary of the method: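 Yeast mec2-1 mutant treated with compound. Readout: growth inhibition vs vehicle controls.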

[3] = NCI Yeast Anticancer Drug Screen. Data for the sgs1 mgt1 strain (AID 161);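 further: 0% = growth of cultures given vehicle only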; details: S. cerevisiae sgs1 mgt1 strain, stronger effect = higher value
Summary of the method: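 Read-out: growth inhibition vs vehicle controls. Cells: mutant yeast strain deficient in DNA damage repair.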

[4] = NCI Yeast Anticancer Drug Screen. Data for the cln2 rad14 strain (AID 165);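 further: 0% = growth equal to vehicle treated cultures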; details: S. cerevisiae cln2 rad14 strain, stronger effect = higher value
Summary of the method: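 cln2 rad14 yeast strain; compound exposure; growth inhibition read vs vehicle controls.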

[5] = NCI Yeast Anticancer Drug Screen. Data for the bub3 strain (AID 167); details: S. cerevisiae bub3 mutant strain, stronger effect = higher value
Summary of the method: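 Compounds were applied to a genetically altered yeast strain carrying a cell-cycle control defect. Growth inhibition was scored against vehicle-treated controls.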

[6] = NCI Yeast Anticancer Drug Screen. Data for the mlh1 rad18 strain (AID 175); details: S. cerevisiae mlh1 rad18 strain growth inhibition, stronger effect = higher value
Summary of the method: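 Yeast w/ defined DNA-repair lesions; compound exposure; growth vs vehicle controls → % inhibition.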

[7] = at 5.0 µM (retest, dose inferred, filed as 0.5)
[8] = at 50.0 µM (retest, dose inferred, filed as 5.0)

| SMILES | growth inhibition [1, 7] | growth inhibition [1, 8] | growth inhibition ([1]; at 50.0 µM) | growth inhibition [2, 7] | growth inhibition [2, 8] | growth inhibition ([2]; at 50.0 µM) | growth inhibition [3, 7] | growth inhibition [3, 8] | growth inhibition ([3]; at 50.0 µM) | growth inhibition [4, 7] | growth inhibition [4, 8] | growth inhibition ([4]; at 50.0 µM) | growth inhibition [5, 7] | growth inhibition [5, 8] | growth inhibition ([5]; at 50.0 µM) | growth inhibition [6, 7] | growth inhibition [6, 8] | growth inhibition ([6]; at 50.0 µM) |
| --- | --- | --- | --- | --- | --- | --- | --- | --- | --- | --- | --- | --- | --- | --- | --- | --- | --- | --- |
| COC(=O)c1ccc2ccccc2c1C(=O)c1ccc(F)cc1 | -1% | 94% (active) | 96.8% (active) | 2% | 96% (active) | 95.5% (active) | 4% | 95% (active) | 96.2% (active) | 11% | 90% (active) | 61.7% | 25% | 97% (active) | 97.4% (active) | 2% | 95% (active) | 95% (active) |
| CC1CCN(SSc2nc3ccccc3s2)CC1 | 31% | 91% (active) | 28.4% | 36% | 94% (active) | 80.5% (active) | 51% | 96% (active) | 77.4% (active) | 44% | 70% (active) | 21.4% | 61% | 97% (active) | 82% (active) | 30% | 73% (active) | 79% (active) |
| COc1ccc(OC)c2c(=S)c3ccccc3[nH]c12 | -1% | 75% (active) | 85.3% (active) | 0% | 44% | 26.2% | -5% | 43% | 60.6% | -5% | -5% | 40.6% | -6% | 37% | 60.2% | -5% | 65% | 91.1% (active) |
| CCCCCCCCCCCCOC(=O)CC1CC(C(C)=O)C1(C)C (configuration not stated) | 2% | -9% | 18.5% | 0% | -7% | -20.8% | 0% | -7% | 24.1% | 1% | -8% | 84.3% (active) | -3% | -13% | 11.2% | 25% | -4% | 41.2% |
| COc1ccc2c(c1)[n+]([O-])c(-c1ccc(Cl)cc1)c(N)[n+]2[O-] | 33% | 98% (active) | 99.2% (active) | 29% | 98% (active) | 99.3% (active) | 39% | 99% (active) | 99.3% (active) | 46% | 95% (active) | 98.8% (active) | 80% (active) | 99% (active) | 99.2% (active) | 79% (active) | 99% (active) | 99% (active) |
| COC(=O)c1ccc2c(c1)CC1(C2)Cc2ccccc2C1=O (configuration not stated) | 14% | 88% (active) | 68% | -20% | 92% (active) | 77% (active) | -4% | 84% (active) | 83.5% (active) | -37% | 64% | 57.5% | 6% | 98% (active) | 87.1% (active) | -17% | 94% (active) | 79.5% (active) |
| Cc1ccc(S(=O)(=O)OC2C(C)OCOC(C)C2OS(=O)(=O)c2ccc(C)cc2)cc1 (configuration not stated) | 1% | 0% | 24.6% | -2% | -1% | 11.9% | -2% | -17% | 5.9% | 0% | -12% | 16.6% | 2% | 15% | 93% (active) | 1% | 1% | -3.85% |
| CN(C)CCN(C)N=Nc1c(-c2cccs2)n[nH]c1C(F)(F)F | 98% (active) | 99% (active) | 99.1% (active) | 99% (active) | 100% (active) | 99.7% (active) | 99% (active) | 100% (active) | 99.6% (active) | 99% (active) | 98% (active) | 99.3% (active) | 99% (active) | 99% (active) | 99.5% (active) | 99% (active) | 100% (active) | 99.5% (active) |
| Cc1cccc(/C=N/NC(=S)Nc2ccc(Cl)cc2)n1 | 6% | 98% (active) | 70% (active) | 0% | 97% (active) | 81.8% (active) | -5% | 98% (active) | 87% (active) | -25% | 96% (active) | 86.5% (active) | -12% | 98% (active) | 87.2% (active) | 35% | 98% (active) | 88.8% (active) |

Source: PubChem BioAssay (NCI)
